Experimental findings from PubChem BioAssay (NCATS) are described below.

For assay [1], the target named is Lysosomal acid glucosylceramidase (Homo sapiens) (UniProt P04062). The experiment in a line: Glucocerebrosidase-p2 (AID 348; in the data active means potency below about 10 µM; further: potency means the concentration at half of the fitted maximal effect). Particulars: purified GBA, blue fluorogenic substrate, 40 min. An outline of the steps: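 Compounds titrated from 0.6 nM upwards against 0.2 nM enzyme in pH 5.9 citric acid/KH2PO4, taurocholate, tween-20; blue fluorogenic substrate 80 uM, 40 min room temperature, stopped and read Ex 365/Em 440 for AC50.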

Assay [2] in a line: AP1 Signaling Pathway (AID 357).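 Further: ME-180 reporter cells stimulated with EGF at its EC50 level; on the % scale 0 is the no-effect control and ±100 the full control effect.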 As to conditions: ME-180 AP-1-bla reporter, EGF-induced, beta-lactamase ratio, 5 h; at 7.69 µM (top of the series) unless noted. Summed up: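 A ratiometric CCF4 readout (405 nm excitation; 460 and 530 nm emission) quantified AP-1-driven beta-lactamase in ME-180 cells after 5 h with compound and EC50 EGF; AC50 values were derived for activators and inhibitors.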

Assay [3] has as its target Cytochrome P450 1A2 (Homo sapiens) (UniProt P05177). The experiment in a line: p450-cyp1a2 (AID 410; calls by dose curve; further: potency means the concentration at half of the fitted maximal effect;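 on activity change, negative = inhibition: -100% = full effect of reference inhibitor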). Particulars: recombinant CYP1A2, luciferin-ME demethylation, luminescence; series mostly up to 11.4 µM. Summed up:
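20nM CYP1A2 with 100uM Luciferin-ME (at Km) in 100mM KPO4; compound preincubated 10 min, NADPH regeneration added, 60 min at room temperature. Luciferin quantified by luminescence after detection reagent; normalized to 57 uM furafylline.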

Assay [4] is described as follows: NFAT Signaling Pathway (AID 444).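 Further: carbachol stimulus at about its EC50 of 1 µM final; on the % scale 0 is the no-effect control and ±100 the full control effect.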 Particulars: Jurkat NFAT-bla M1, carbachol, beta-lactamase ratio, 5 h; at 7.69 µM (top of the series) unless noted. An outline of the steps: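 Jurkat cells with NFAT-driven β-lactamase reporter and co-expressed M1 receptor, stimulated with carbachol (final 1 uM, ~EC50), compound titration, 5 h at 37 °C. CCF4 loaded 1 h at RT; 460/530 nm ratio gave %activity and AC50.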

Assay [5] in a line: Stat Signaling Pathway (AID 446).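 Further: ME-180 cervical cancer cells given 40 pM IL-6 alongside compound; SIE-controlled beta-lactamase reporter measured as 460/530 nm FRET emission ratio; on the % scale 0 is the no-effect control and ±100 the full control effect.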 As to conditions: ME-180 SIE beta-lactamase reporter, IL-6 stimulated, 5 h; at 7.69 µM (top of the series) unless noted. An outline of the steps:
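Reporter line: ME-180 cervical carcinoma, SIE-beta-lactamase. Treatment: compound with 40 pM IL-6, 5 hrs, 37 C, in low-serum OPTI-MEM with 10 mM HEPES pH 7.3. Detection: 460/530 nm fluorescence.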

The target in assay [6] is Glucocorticoid receptor (Homo sapiens) (UniProt P04150). The assay can be described thus: GR-GFP Redistribution (AID 450;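 active means compounds whose dose series gives a full or clear partial fitted curve of increased nuclear translocation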; further: potency means the concentration at half of the fitted maximal effect). As to conditions: U2OS GR-GFP nuclear translocation, laser cytometry, 2 h.
Assay [7] has the same target. The experiment in a line: GR-EFC Redistribution (AID 451; calls by dose curve; further: potency means the concentration at half of the fitted maximal effect). As to conditions: CHO-K1 GR-EFC translocation, beta-gal luminescence, 2 h. Summed up:
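CHO-K1 cells expressing nuclear EA and GR-ED fragments of b-gal; compounds titrated up to 46 uM final, 2 h at 37 C. GR nuclear translocation read as complemented b-gal luminescence after 1 h RT detection.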

Assay [8] deals with Mitogen-activated protein kinase 10 (Mus musculus) (UniProt Q61831). The experiment in a line: JNK3 AlphaScreen Assay (AID 530).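 Further: kinase came from lysate of stimulated human HepG2 cells; signal reports phosphorylation of biotinylated GST-cJun 1-79 at Ser73 with 10 µM ATP; on the % scale 0 is the no-effect control and ±100 the full control effect.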 As to conditions: JNK3 lysate, c-Jun phosphorylation; series mostly up to 11.4 µM. An outline of the steps:
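Pre-activated (IL-1β/TNFα) JNK3 in HepG2 lysates phosphorylates biotin-GST-cJun(1-79), 10 uM ATP; anti-phospho-cJun(Ser73) AlphaScreen read at room temperature, pH 7.6 Tris buffer. Compounds pre-incubated 15 min as titrations.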
In general terms: In Alpha technology, singlet oxygen from a donor bead excites a nearby acceptor bead.

In assay [9] the target is 3',5'-cyclic-AMP phosphodiesterase 4B (Homo sapiens) (UniProt Q07343). The assay can be described thus: qHTS Assay for Inhibitors of PDE-IV (AID 607; active means well fitted activation curve with a large enough effect in the main read-out, with a control signal flat, not every such curve was filed as active; further: % of control where 0% means no effect). Particulars: HEK293 ACTOne CNG channel cells, membrane potential fluorescence; series mostly up to 22.9 µM. An outline of the steps:
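Cell-based read-out of cAMP via a modified cyclic nucleotide-gated channel and membrane potential dye (535/590 nm) in HEK293 cells expressing PDE4 endogenously. Compounds tested up to 22.9 uM final; 100 uM RO 20-1724 reference.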
For orientation: In qHTS, concentration-response curves come from the screen itself.

Each structure is given as a SMILES string. A number with no mark means an inactive call. Results filed as inconclusive are left out. Active and inactive are the calls of the source. Unless noted, the call rests on the fitted dose curve; in most records, active means well fitted curve in either direction with a large enough effect (not every such curve was filed as active); inconclusive means small, poorly fitted or top-dose-only effect, or another doubt; inactive means flat fitted curve, though single readings scatter.

Chain of 3',5'-cyclic-AMP phosphodiesterase 4B (Homo sapiens) (Q07343 whole entry, looked up): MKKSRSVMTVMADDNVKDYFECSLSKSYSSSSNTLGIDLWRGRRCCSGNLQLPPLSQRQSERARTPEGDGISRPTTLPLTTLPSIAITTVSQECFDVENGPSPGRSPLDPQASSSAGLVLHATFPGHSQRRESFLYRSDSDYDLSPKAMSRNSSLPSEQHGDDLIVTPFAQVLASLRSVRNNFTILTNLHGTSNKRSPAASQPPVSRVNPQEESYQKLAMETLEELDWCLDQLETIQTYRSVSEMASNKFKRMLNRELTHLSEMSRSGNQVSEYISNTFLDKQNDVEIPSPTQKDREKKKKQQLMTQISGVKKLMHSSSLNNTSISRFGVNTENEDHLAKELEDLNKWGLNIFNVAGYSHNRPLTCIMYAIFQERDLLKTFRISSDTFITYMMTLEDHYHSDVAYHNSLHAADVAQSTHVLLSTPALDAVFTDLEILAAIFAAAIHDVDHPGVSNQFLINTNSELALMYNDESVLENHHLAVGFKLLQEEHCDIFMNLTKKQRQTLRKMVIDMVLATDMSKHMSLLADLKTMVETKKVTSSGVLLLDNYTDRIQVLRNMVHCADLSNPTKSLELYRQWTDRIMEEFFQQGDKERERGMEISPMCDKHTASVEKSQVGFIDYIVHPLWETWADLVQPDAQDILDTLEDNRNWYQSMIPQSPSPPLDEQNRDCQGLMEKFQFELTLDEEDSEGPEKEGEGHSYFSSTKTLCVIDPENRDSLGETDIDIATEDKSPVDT
Chain of Cytochrome P450 1A2 (Homo sapiens) (P05177 whole entry, looked up): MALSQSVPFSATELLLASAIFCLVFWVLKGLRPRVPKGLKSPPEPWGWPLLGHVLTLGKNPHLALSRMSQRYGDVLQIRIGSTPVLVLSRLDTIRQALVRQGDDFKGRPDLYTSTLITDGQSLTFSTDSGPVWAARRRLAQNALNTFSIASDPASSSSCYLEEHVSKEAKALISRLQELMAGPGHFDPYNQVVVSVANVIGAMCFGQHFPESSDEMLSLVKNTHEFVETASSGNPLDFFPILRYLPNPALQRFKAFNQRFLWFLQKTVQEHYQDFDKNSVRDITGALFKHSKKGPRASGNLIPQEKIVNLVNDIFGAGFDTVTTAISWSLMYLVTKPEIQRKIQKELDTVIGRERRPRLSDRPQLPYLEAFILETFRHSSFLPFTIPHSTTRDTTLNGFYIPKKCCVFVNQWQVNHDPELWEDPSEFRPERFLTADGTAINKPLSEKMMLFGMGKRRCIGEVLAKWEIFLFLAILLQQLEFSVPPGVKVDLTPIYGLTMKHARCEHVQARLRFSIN
Chain of Lysosomal acid glucosylceramidase (Homo sapiens) (P04062 whole entry, looked up): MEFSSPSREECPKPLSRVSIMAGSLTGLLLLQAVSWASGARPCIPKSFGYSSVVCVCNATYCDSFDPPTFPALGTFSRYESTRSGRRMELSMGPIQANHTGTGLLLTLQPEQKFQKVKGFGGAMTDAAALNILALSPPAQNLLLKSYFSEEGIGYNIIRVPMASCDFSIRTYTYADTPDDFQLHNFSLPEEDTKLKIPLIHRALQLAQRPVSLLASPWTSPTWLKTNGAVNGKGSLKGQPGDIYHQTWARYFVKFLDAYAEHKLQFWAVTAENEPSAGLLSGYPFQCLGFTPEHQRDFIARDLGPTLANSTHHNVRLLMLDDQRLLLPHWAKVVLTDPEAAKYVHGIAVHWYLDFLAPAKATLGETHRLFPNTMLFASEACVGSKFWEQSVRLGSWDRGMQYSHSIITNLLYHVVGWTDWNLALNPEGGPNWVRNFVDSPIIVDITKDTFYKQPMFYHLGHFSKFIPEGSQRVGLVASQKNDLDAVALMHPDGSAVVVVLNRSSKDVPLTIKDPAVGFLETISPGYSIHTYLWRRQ
Chain of Glucocorticoid receptor (Homo sapiens) (P04150 whole entry, looked up): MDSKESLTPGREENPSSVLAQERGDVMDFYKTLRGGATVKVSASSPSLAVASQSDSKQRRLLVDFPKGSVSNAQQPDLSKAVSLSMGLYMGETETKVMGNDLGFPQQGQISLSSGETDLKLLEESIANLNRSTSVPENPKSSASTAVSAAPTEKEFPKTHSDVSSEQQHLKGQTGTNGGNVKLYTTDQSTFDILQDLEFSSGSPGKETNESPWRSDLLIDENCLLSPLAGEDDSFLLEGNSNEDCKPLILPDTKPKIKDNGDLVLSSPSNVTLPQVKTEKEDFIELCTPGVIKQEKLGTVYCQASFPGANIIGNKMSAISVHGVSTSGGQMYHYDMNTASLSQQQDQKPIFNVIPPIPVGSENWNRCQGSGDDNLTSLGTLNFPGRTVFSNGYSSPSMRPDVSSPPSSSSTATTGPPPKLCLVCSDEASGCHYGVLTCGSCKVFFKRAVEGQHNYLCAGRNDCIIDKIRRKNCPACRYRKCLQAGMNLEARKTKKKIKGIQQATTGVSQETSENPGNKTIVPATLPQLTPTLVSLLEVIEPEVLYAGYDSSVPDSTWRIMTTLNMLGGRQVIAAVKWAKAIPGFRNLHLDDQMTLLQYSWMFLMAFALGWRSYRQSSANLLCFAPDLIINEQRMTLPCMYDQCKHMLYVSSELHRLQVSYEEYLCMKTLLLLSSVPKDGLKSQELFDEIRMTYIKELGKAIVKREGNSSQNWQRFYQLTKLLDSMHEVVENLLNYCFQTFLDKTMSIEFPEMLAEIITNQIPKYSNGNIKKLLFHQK

`NNC(=O)[C@@H](O)[C@H](O)[C@H](O)CO`: the Potency in assay [1] was above 11.4 µM; in assay [6] it was above 46 µM; in [7], above 9.22 µM. In addition, the activity change, negative = inhibition in assay [2] is 2.85%; in [4], 10.5%. Moreover, the Potency result in assay [3], in assay [8] and in assay [9] was “inactive” in each case. For the same compound, the activity, negative = inhibition in assay [5] was 2.62%.
With `NS(=O)(=O)c1cc(C(=O)O)c(O)c2ccccc12`, the figures for the Potency in assay [1], in assay [6] and in assay [7] were above 11.4 µM, above 46 µM and above 9.22 µM, respectively. Besides, the activity change, negative = inhibition in [2] was 15.8%; in [4], 12.4%. The Potency result in [3], in assay [8] and in [9] was “inactive” throughout. Besides, the activity, negative = inhibition in assay [5] is 10.7%.
Consider `N[C@@H]1[C@@H]2[C@@H]3C[C@H]4N(CC[C@@]14C(=O)C(=O)O)CC3=CCO[C@@H]2CC(=O)O`, for which the Potency was above 11.4 µM in assay [1], above 46 µM in assay [6] and above 9.22 µM in assay [7]. In addition, the activity change, negative = inhibition is -3.74% in [2] and 4.96% in [4]. In addition, the Potency entry in assay [3], in assay [8] and in [9] was “inactive” in each case. Moreover, the activity, negative = inhibition in assay [5] was 6.97%.
With `O=S(=O)(O)[C@@H](CO)c1ccccc1` (tested in a mixture with another compound), the Potency in assay [1] was above 11.4 µM; in assay [6], above 46 µM; in [7] it was above 9.22 µM. The activity change, negative = inhibition in assay [2] was -0.645%; in assay [3] it was -1.9% [at 2.29 µM]; in [4] it was 3.56%. Moreover, in assay [5], the activity, negative = inhibition is -7.29%. Also, the Potency result in assay [8] and in assay [9] was “inactive” throughout.
For the compound `CCOC(=O)[C@]1(CC(=O)O)CCCC1=O`, the Potency in [1] was above 11.4 µM; in assay [6], above 46 µM; in assay [7], above 9.22 µM. The activity change, negative = inhibition in assay [2] was -0.0726%; in assay [4], -7.19%. Moreover, the Potency entry in assay [3], in [8] and in [9] was “inactive” in each case. Besides, the activity, negative = inhibition in assay [5] was -19.1%.
As to `CC(=O)[C@]1(O)CC[C@@H]2[C@H]3C[C@@H](C)C4=CC(=O)CC[C@@]4(C)[C@H]3[C@@H](O)C[C@]21C`, the Potency in [1] is above 11.4 µM; in [6], < 2.95e-05 µM (active); in [7], 0.0236 µM (active). Further, the activity change, negative = inhibition in assay [2] is -0.0488%; in assay [3] it was -2% [at 2.29 µM]; in [4] it was 16.8%. Moreover, the activity, negative = inhibition in assay [5] is -9.62%. Also, the Potency entry in assay [8] and in assay [9] was “inactive” each time.
On to `N#CCCn1c(=O)c(-c2cccc(C#N)c2)nc2cnc(Oc3ccccc3)nc21`, for which the Potency in [1] was above 11.4 µM; in [3] it was 20 µM (active); in [6], above 9.22 µM; in assay [7] it was above 46 µM. Further, the activity change, negative = inhibition in assay [2] was -17.5%; in assay [4] it was -7.09%. Further, the activity, negative = inhibition in assay [5] was -3.8%. For the same compound, the Potency entry in assay [8] and in [9] was “inactive” each time.
For the compound `c1ccc(CCCNc2nnnc3ccccc23)cc1`, the Potency was above 11.4 µM in assay [1], 3.98 µM (active) in [3], above 46 µM in assay [6] and above 9.22 µM in [7]. The activity change, negative = inhibition in assay [2] was -4.34%; in assay [4], -23%. Besides, the activity, negative = inhibition in assay [5] was -4.36%. The Potency entry in assay [8] and in assay [9] was “inactive” throughout.
With `NC(=O)NC(=O)[C@H]1CCCC[C@@H]1C(=O)O`, the Potency in [1] is above 11.4 µM; in assay [6] it was above 46 µM; in assay [7] it was above 9.22 µM. The figures for the activity change, negative = inhibition in assay [2] and in assay [4] were 7.05% and -5.46%, respectively. Also, the Potency entry in assay [3], in [8] and in assay [9] was “inactive” in each case. The activity, negative = inhibition in assay [5] is 17.8%.
`O=C(O)c1ccc(Nc2ccnc3cc(Cl)ccc23)cc1O`: the Potency is above 11.4 µM in [1], 3.98 µM (active) in [3], above 46 µM in [6] and above 9.22 µM in [7]. For the same compound, the values for the activity change, negative = inhibition in [2] and in assay [4] were -7.31% and 11.5%, respectively. Also, the activity, negative = inhibition in [5] was -9.48%. Besides, the Potency result in assay [8] and in assay [9] was “inactive” in each case.
As to `O=C(O)[C@@H](Cc1c[nH]c2ccccc12)C(=O)NO`, the Potency in assay [1] was above 11.4 µM; in assay [6], above 46 µM; in assay [7] it was above 9.22 µM. Besides, the values for the activity change, negative = inhibition in assay [2] and in [4] were -4.03% and 4.43%, respectively. Further, the Potency entry in assay [3], in assay [8] and in assay [9] was “inactive” each time. Besides, the activity, negative = inhibition in assay [5] is 4.19%.
Consider `CN(C)Cc1cc(C(C)(C)C)ccc1-c1ccc(C(C)(C)C)cc1CN(C)C`, for which the Potency in assay [1] was above 11.4 µM; in assay [6] it was above 46 µM; in [7] it was above 9.22 µM. The activity change, negative = inhibition in assay [2] was 4.9%; in [3], -17.9% [at 2.29 µM]; in [4], 5.47%. Moreover, the activity, negative = inhibition in [5] was 1.89%. In addition, the Potency result in assay [8] and in [9] was “inactive” in each case.
Regarding `CN(C)CCCCN1CCc2c(n(C)c3ccccc23)C1=O`, the Potency was above 11.4 µM in assay [1], above 46 µM in [6] and above 9.22 µM in assay [7]. In addition, the activity change, negative = inhibition in [2] is 14%; in [3] it was -14.1% [at 2.29 µM]; in assay [4] it was 5.6%. Further, the activity, negative = inhibition in assay [5] is 3.15%. Further, the Potency entry in assay [8] and in assay [9] was “inactive” in each case.
With `O=C(CN1C(=O)c2ccccc2C1=O)NC1(C(=O)O)CCCC1`, the figures for the Potency in [1], in assay [6] and in [7] were above 11.4 µM, above 46 µM and above 9.22 µM, respectively. For the same compound, the activity change, negative = inhibition in assay [2] was -5.19%; in assay [3] it was -2.1% [at 2.29 µM]; in assay [4], -0.506%. Moreover, in [5], the activity, negative = inhibition is 7.15%. Also, the Potency entry in assay [8] and in assay [9] was “inactive” each time.
Regarding `Cc1ccnc(NS(=O)(=O)c2ccc(N=[N+]=[N-])cc2)n1`, the figures for the Potency in [1], in assay [6] and in [7] were above 11.4 µM, above 46 µM and above 9.22 µM, respectively. The values for the activity change, negative = inhibition in [2] and in assay [4] were -2.39% and 4.09%, respectively. For the same compound, the Potency result in assay [3], in assay [8] and in assay [9] was “inactive” each time. Further, in assay [5], the activity, negative = inhibition is 1.25%.
